Our source for the enrichment ratio values is a collection of fitness landscapes (doi:10.1126/science.1257360).

The chains are these.
B1: PhoQ; a variant is named by its letters at X, in order, P23837 (parent)
chain: MKKLLRLFFPLSLRVRFLLATAAVVLVLSLAYGMVALIGYSVSFDKTTFRLLRGESNLFYTLAKWENNKLHVELPENIDKQSPTMTLIYDENGQLLWAQRDVPWLMKMIQPDWLKSNGFHEIEADVNDTSLLLSGDHSIQQQLQEVREDDDDAEMTHSVAVNVYPATSRMPKLTIVVVDTIPVELKSSYMVWSWFIYVLSANLLLVIPLLWVAAWWSLRPIEALAKEVRELEEHNRELLNPATTRELTSLVRNLNRLLKSERERYDKYRTTLTDLTHSLKTPLXXLQXXLRSLRSEKMSVSDAEPVMLEQISRISQQIGYYLHRASMRGGTLLSRELHPVAPLLDNLTSALNKVYQRKGVNISLDISPEISFVGEQNDFVEVMGNVLDNACKYCLEFVEISARQTDEHLYIVVEDDGPGIPLSKREVIFDRGQRVDTLRPGQGVGLAVAREITEQYEGKIVAGESMLGGARMEVIFGRQHSAPKDE

In all, about 140,000 sequences were measured (“enrichment ratio after two sorts for PhoP signalling”: median about 0, highest 2% from about 11 on). Shown is part of a subset that was picked to be rich in the highest values. Where only a bound is given, the exact number is not on record here.

The variants in this test derive from B1. As to the kind of experiment: enrichment ratio after two sorts for PhoP signalling (ratio (wild type AVST 3.29)); higher = more functional. The conditions noted are these: with PhoP (E. coli).
For the variant KLEH, the enrichment ratio is not above 0.25. To ISEL belongs not above 0.25; to VMQA, not above 0.25; to GMPK, not above 0.25. As to MLTV, the enrichment ratio is not above 0.25. To ASWV belongs not above 0.25; to MNTV, 12.2. As to ASAV, the enrichment ratio was 11.5. To ASRC belongs not above 0.25. Regarding ASTC, the enrichment ratio came to 5.39. To ASIC belongs 12.1; to AMTV, 9.95. To AWTV belongs not above 0.25. To ASAE belongs 5.56; to AVTV, 12.1; to TNTV, 10.2. For DPKY, the enrichment ratio is not above 0.25. To MCMW belongs not above 0.25; to PTRL, not above 0.25. To ETSM belongs not above 0.25. As to LHSW, the enrichment ratio is not above 0.25.

As for ASIQ, the enrichment ratio was 5.62.

For the variant ASII, the enrichment ratio turned out to be 12.7. To ASIT belongs 9.21; to ASWN, not above 0.25; to ASCC, 18.2. To ASIL belongs 19.5. In the case of VRCC, the enrichment ratio is not above 0.25. To ASFH belongs not above 0.25; to ASWL, 5.05; to ASCI, 19.9.

Regarding ASCS, the enrichment ratio was found to be 4.46. Turning to ASCE, the enrichment ratio was determined as 4.22. To DFLG belongs not above 0.25; to RMGP, not above 0.25. To MITD belongs not above 0.25; to PINH, not above 0.25.

In the case of EKTC, the enrichment ratio was not above 0.25.

Turning to QEPD, the enrichment ratio was not above 0.25. To ERFK belongs not above 0.25. For LKWG, the enrichment ratio was not above 0.25. To TNVF belongs not above 0.25; to ASPL, 1.12. To ASCL belongs 20.8; to TARQ, not above 0.25; to HHQY, not above 0.25. For the variant SPST, the enrichment ratio was not above 0.25. To TSST belongs 15; to NSST, not above 0.25; to KSST, not above 0.25. To SLST belongs 2.81; to SSST, 12.7. Turning to QMYK, the enrichment ratio was not above 0.25. QIPN: the enrichment ratio is not above 0.25.

FCES: the enrichment ratio was not above 0.25. To VVSR belongs not above 0.25; to QSAV, 12.1; to KAWV, not above 0.25.

Turning to QSAE, the enrichment ratio was not above 0.25. To FSWV belongs not above 0.25. To FSAV belongs 0.409; to NAWV, not above 0.25; to QGWV, 18.5. To KSYV belongs not above 0.25; to QEYV, not above 0.25.

For FFWV, the enrichment ratio is not above 0.25. Regarding QSYV, the enrichment ratio was 14.9. To QAWV belongs 20.2; to TGVE, not above 0.25. To HYPL belongs not above 0.25; to AGIC, 3.1; to RPIA, not above 0.25. Regarding TYVT, the enrichment ratio was not above 0.25. To AHFF belongs not above 0.25; to HDNT, not above 0.25. To WSHN belongs not above 0.25.

In the case of PSPA, the enrichment ratio is not above 0.25. Take LQDQ: the enrichment ratio is not above 0.25. To WDVC belongs not above 0.25; to DEVE, not above 0.25. To QQVK belongs not above 0.25.

With QRWV, the enrichment ratio is not above 0.25. To QQWV belongs 11.8. To TSAV belongs 16.5; to QGIV, not above 0.25. As to QLWV, the enrichment ratio was not above 0.25. To QSWV belongs 22.9; to QPWV, not above 0.25. To QGMS belongs not above 0.25; to QGMV, 23.6; to MMAV, 5.57.

For the variant KSAV, the enrichment ratio was not above 0.25. To IYAV belongs not above 0.25; to IMHI, not above 0.25; to VVLM, 3.83. To DISV belongs not above 0.25; to ASKR, not above 0.25. To NKAS belongs not above 0.25. ETLP: the enrichment ratio is not above 0.25.

On to QAKK, for which the enrichment ratio was not above 0.25. To YNYA belongs not above 0.25; to WNDE, not above 0.25; to FFMI, not above 0.25. To QGMW belongs not above 0.25. As to KAYV, the enrichment ratio is not above 0.25. To QAYI belongs 8.06; to QGMI, 19.9; to QAYV, 12.6. To WHSE belongs not above 0.25. To PFWH belongs not above 0.25; to WKDV, not above 0.25. For GNCI, the enrichment ratio came to 14.4. Consider GNLA, for which the enrichment ratio was determined as 7.72. To GTCA belongs not above 0.25; to GTCK, not above 0.25; to GNLT, 16.5. To GTCI belongs 11.7. To GNNT belongs not above 0.25; to GNHF, not above 0.25; to GNYI, not above 0.25. Regarding DCAI, the enrichment ratio is not above 0.25. To WVLT belongs not above 0.25; to WFHM, not above 0.25; to TILT, 2.41. In the case of RNAL, the enrichment ratio is not above 0.25.

Consider MLVQ, for which the enrichment ratio was not above 0.25. Turning to VEVV, the enrichment ratio was determined as 2.45. To YEIT belongs not above 0.25. KFTH: the enrichment ratio is not above 0.25. As to HGCC, the enrichment ratio was not above 0.25. Regarding GGCC, the enrichment ratio came out at 1.09.

For the variant QGCC, the enrichment ratio was not above 0.25. Turning to SGCC, the enrichment ratio worked out at 14.2. For SGFH, the enrichment ratio was not above 0.25.

For the variant NGCC, the enrichment ratio was not above 0.25.

With FGCC, the enrichment ratio stood at 13.2. To AGCC belongs 16.1. To SGCH belongs 8.61; to AICC, 5.26. To FGCH belongs not above 0.25; to TGCC, 21.5. Consider EIKT, for which the enrichment ratio was not above 0.25. To ELGV belongs not above 0.25; to GQWY, not above 0.25. To AMER belongs not above 0.25; to SFYL, not above 0.25; to SREH, not above 0.25. To GSFE belongs not above 0.25; to CYLP, not above 0.25; to FDCC, not above 0.25. On to TDCC, for which the enrichment ratio is 12.6.

As for LTCC, the enrichment ratio was not above 0.25.

Take FVLE: the enrichment ratio was not above 0.25. To KTTE belongs not above 0.25; to PKGP, 4.39.

For the variant AKLF, the enrichment ratio is 7.81. To AQLF belongs 15.8; to STLF, 14.6; to KCLF, not above 0.25. To GCLF belongs 13.2. To KYLF belongs not above 0.25; to HKLF, not above 0.25; to FQLF, 6.28. Consider SPLF, for which the enrichment ratio is not above 0.25. Regarding TKLF, the enrichment ratio is 18. To QCLF belongs not above 0.25; to ADLF, not above 0.25; to LCCL, not above 0.25. To GKCT belongs not above 0.25. Take RRGY: the enrichment ratio is not above 0.25. For the variant FMSK, the enrichment ratio was not above 0.25. Take AILF: the enrichment ratio is 2.9. To TTLF belongs 4.92; to DPLF, not above 0.25; to SRLF, not above 0.25.

GTLF: the enrichment ratio stood at 11.4. To GYLF belongs not above 0.25; to SQLF, 12.6.

YTLF: the enrichment ratio turned out to be 6.76. Regarding EQLF, the enrichment ratio was not above 0.25. To ATLF belongs 13.9. To SLLF belongs 0.885; to SELF, 13.1; to YMKT, not above 0.25.

Consider QAAW, for which the enrichment ratio is not above 0.25. To WQED belongs not above 0.25. To NQDM belongs not above 0.25; to IYQN, not above 0.25; to DQIN, not above 0.25. To HPPT belongs not above 0.25; to DIGD, not above 0.25; to SISR, 6.33.

With SQMK, the enrichment ratio is not above 0.25. To KYSK belongs not above 0.25. To SITR belongs 11.4; to STMK, 9.3; to SISK, 12.1. To SIMK belongs 28.9. As for EQMS, the enrichment ratio is not above 0.25. To SIGR belongs 1.85. To KYTR belongs not above 0.25; to NQMS, not above 0.25; to SQMS, 17.9.
